The list is not random: actives were taken first. Their share in the collection is about 2.2%.
Statin myotox sup – suppressors of statin myotoxicity in C2C12 myotubes, primary screen, cell-based, single point, plate reader. C2C12 myotubes + simvastatin, ATP luminescence, 48 h; scaled: DMSO 0, geranylgeraniol control 100. rescue of ATP level, % at 7.49 µM. 0.78% of 330,000 active. AID 602340, 2012;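 active = mean ATP rescue above about 67%, or every replicate alone reaching that limit, limit read from the data, passing the limit was not always enough; inconclusive = no clear call, values can overlap the other calls; inactive = mean under the limit and some replicate under it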;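 note: myotubes were challenged with 10 µM simvastatin during compound exposure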
miR-122 sensor – miR-122 Renilla sensor signal increase in Huh7, primary screen, miR-122 inhibitor project, cell-based, single point, plate reader | Huh7 miR-122 Renilla luciferase sensor, 48 h; neutral wells = 0, positive control = 100 | activation (reporter increase), % at 12.5 µM | 0.3% of 340,000 active | AID 602342, 2012;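 active = mean replicate activation score at least 90 and every replicate individually at or above 90; inconclusive = only one of the two criteria met; inactive = neither criterion met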;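 note: higher luciferase means less miR-122 activity so hits act as miR-122 inhibitors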
PGC1a acetyl inh – inhibitors of PGC1a acetylation signal, primary screen, cell-based, U2OS, AlphaScreen, inhibitor mode | AlphaScreen anti-acetyl-lysine; with virally co-expressed GCN5 acetyltransferase | inhibition, % at 15.6 µM | 0.17% of 350,000 active;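 active = every replicate shows inhibition of at least 40%; inconclusive = mean inhibition at least 40% but some replicate below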
PvdQ acylase – P. aeruginosa PvdQ acylase inhibitors, primary screen, biochemical, fluorescence, plate reader and imaging, single point. PvdQ acylase [Pseudomonas aeruginosa LESB58]. purified PvdQ acylase. inhibition, % at 10 µM. 0.063% of 340,000 active. AID 488965, 2010; in the data active = inhibition above about 30%, passing the limit was not always enough; inconclusive = no clear call, values can overlap the other calls
DENV2 CPE – inhibitors of DENV2 cytopathic effect, primary screen, cell-based, plate reader, single concentration; DENV2-infected cells, cytopathic effect rescue; CPE inhibition, % at 9.99 µM; 1.7% of 350,000 active; AID 651640, 2012; in the data active = CPE inhibition above about 20%, passing the limit was not always enough; inconclusive = no clear call, values can overlap the other calls; tested in BHK-21 cells
Each line names hits and unclear results; the compound was inactive in the other large screens; ! = a repeat was not active.

CC(C)(C)n1nnnc1C(c1cccnc1)N1CCN(c2ccccc2F)CC1 (centres undefined)	Statin myotox sup 120 (no result: DENV2 CPE)
Cc1cc(OCC(=O)NC(Cc2c[nH]c3ccc(O)cc23)C(=O)O)c2c(C)c(C)c(=O)oc2c1 (centres undefined)	DENV2 CPE 94
CCOn1c(=O)c[n+]([O-])c2ccccc21	none
COc1cccc(CC(=O)OCC(=O)Nc2nnc(-c3ccccc3)o2)c1	DENV2 CPE 102.5
CC(C)CC(=O)Nc1ccc2nn(-c3ccccc3)nc2c1	none (no result: Statin myotox sup, miR-122 sensor, PGC1a acetyl inh, DENV2 CPE)
CCCNC(=O)N(C)C[C@@H]1Oc2cc(-c3ccncc3)ccc2S(=O)(=O)N([C@H](C)CO)C[C@H]1C	none (no result: PvdQ acylase)
COC(=O)N1C(=O)[C@](c2ccc(OC)cc2)(C(C)C)N1C(=O)OC	none (no result: miR-122 sensor, PGC1a acetyl inh)
CCCCCCCNc1cccc(C)c1	none (no result: miR-122 sensor)
CCC(=O)N1[C@H](C#N)[C@H](c2ccccc2-c2cccc(C)c2)[C@@H]1CO	DENV2 CPE 23.7 (no result: Statin myotox sup, miR-122 sensor, PvdQ acylase)
O=C(C[C@@H]1C[C@H]2c3cc(NC(=O)NC4CCCCC4)ccc3O[C@H]2[C@H](CO)O1)NCCc1ccccc1	none (no result: PvdQ acylase)
COc1ccc(-c2ccc([C@H]3[C@@H](CO)N4CCCCN(S(=O)(=O)c5cccs5)C[C@H]34)cc2)cc1	DENV2 CPE 26 (no result: Statin myotox sup, PvdQ acylase)
O=C(Nc1ccccc1)c1sc(Cl)nc1-c1ccccc1	none (no result: DENV2 CPE)
O=C(C1=C[C@@H](c2ccc(C(F)(F)F)cc2)C[C@@H](OCc2ccc(CO)cc2)O1)N1CCOCC1	DENV2 CPE 25!
C[C@@H]1CN([C@H](C)CO)C(=O)CCCn2cc(nn2)CO[C@H]1CN(C)C(=O)Nc1ccccc1C(F)(F)F	DENV2 CPE 48! (no result: PvdQ acylase)
Cc1cccc(C)c1NS(=O)(=O)c1ccc(F)cc1	Statin myotox sup 115 (no result: DENV2 CPE)
C/C=C/c1ccc([C@@H]2[C@@H](CO)N3C(=O)CN(C(=O)c4cnccn4)C[C@@H]23)cc1	DENV2 CPE 59 (no result: Statin myotox sup, miR-122 sensor, PvdQ acylase)
C[C@@H]1CCCCO[C@H](CN(C)C(=O)Nc2ccc3c(c2)OCO3)[C@H](C)CN([C@@H](C)CO)C(=O)c2cc(NC(=O)Nc3ccccc3)ccc2O1	DENV2 CPE 23 (no result: Statin myotox sup, PvdQ acylase)
C[C@H](CO)N1C[C@H](C)[C@H](CN(C)S(=O)(=O)c2ccc(C#N)cc2)Oc2ncc(-c3cc4ccccc4o3)cc2C1=O	Statin myotox sup 95 (no result: PvdQ acylase)
Cc1cc(C(=O)CSc2ncnc3ccccc23)c(C)n1C1CC1	DENV2 CPE 28
C[C@H](CO)N1C[C@H](C)[C@H](CN(C)C(=O)Nc2ccc3c(c2)OCO3)OCCCC[C@H](C)Oc2ccc(NS(=O)(=O)c3ccc(F)cc3)cc2C1=O	Statin myotox sup 81 (no result: PvdQ acylase)
COCC(=O)Nc1ccc2c(c1)OC[C@@H](C)N(C(=O)Cc1ccccn1)C[C@H](C)[C@@H](OC)CN(C)C2=O	none (no result: PvdQ acylase)
COc1cccc(CNC(=O)C[C@@H]2C=C[C@@H](NC(=O)C3CCOCC3)[C@H](CO)O2)c1	none (no result: miR-122 sensor, PvdQ acylase)
COc1ccc(NC(=O)N(C)C[C@@H]2OCCCC[C@@H](C)Oc3ccc(NC(=O)CCCN(C)C)cc3C(=O)N([C@@H](C)CO)C[C@H]2C)cc1	DENV2 CPE 67 (no result: Statin myotox sup, PvdQ acylase)
O=C(c1ccccn1)N1CC2(C1)[C@H](c1ccccc1)[C@H](CO)N2Cc1ccc(Cl)cc1	none (no result: Statin myotox sup, miR-122 sensor, PvdQ acylase)
CCc1cccc2c(C(=O)CN3C(=O)NC4(CCCCCC4)C3=O)c[nH]c12	none
CC(=O)N(C)C[C@@H]1Oc2cc(C#Cc3ccc(F)cc3)ccc2S(=O)(=O)N([C@H](C)CO)C[C@@H]1C	none (no result: PvdQ acylase)
COc1ccc(CN(C)C[C@H]2Oc3c(NC(=O)CCCCCC(=O)Nc4ccccc4N)cccc3C(=O)N([C@@H](C)CO)C[C@@H]2C)cc1	none (no result: Statin myotox sup, miR-122 sensor, PvdQ acylase)
C[C@H](CO)N1C[C@H](C)[C@H](CN(C)C)OCCCC[C@H](C)Oc2ccc(NS(=O)(=O)c3ccccc3)cc2C1=O	none (no result: PvdQ acylase, DENV2 CPE)
Clc1ccc(C[n+]2csc3ccccc32)cc1	none (no result: Statin myotox sup, miR-122 sensor, PGC1a acetyl inh)
COc1cccc(S(=O)(=O)N(C)C[C@@H]2Oc3cc(C#CCC(C)C)ccc3S(=O)(=O)N([C@H](C)CO)C[C@H]2C)c1	none (no result: PvdQ acylase)

Screening results as filed in PubChem BioAssay.
